A selection: hits, their analogues and other compounds. The true share with any hit is near 2.8%.
PI4K2A inh: inhibitors of human PI4K2A; Q9BTU6; 0.13% of 420,000 active; purified PI4K2A, ADP-Glo luminescence, 1 h; stronger effect = lower value; activity change, negative = inhibition, % at 76.9 µM; AID 1346378; in the data active means activity change below about -50%; inconclusive means mostly about -30% to -49%
Target sequence (Q9BTU6 whole entry, looked up): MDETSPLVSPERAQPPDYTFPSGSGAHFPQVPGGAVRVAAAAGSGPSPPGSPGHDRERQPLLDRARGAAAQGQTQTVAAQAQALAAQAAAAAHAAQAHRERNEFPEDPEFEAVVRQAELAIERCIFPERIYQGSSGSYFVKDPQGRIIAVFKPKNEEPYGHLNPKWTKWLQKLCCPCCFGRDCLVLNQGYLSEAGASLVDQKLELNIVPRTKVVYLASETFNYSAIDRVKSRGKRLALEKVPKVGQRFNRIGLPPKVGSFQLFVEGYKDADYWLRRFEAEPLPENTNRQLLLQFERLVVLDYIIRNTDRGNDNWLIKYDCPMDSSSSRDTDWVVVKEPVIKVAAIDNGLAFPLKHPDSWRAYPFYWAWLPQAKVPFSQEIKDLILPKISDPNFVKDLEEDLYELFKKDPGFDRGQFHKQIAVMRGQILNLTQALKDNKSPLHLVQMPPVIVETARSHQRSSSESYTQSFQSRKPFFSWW
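PI4K2A activity was measured by ADP-Glo luminescence: enzyme (4 ug/mL stock) and phosphatidylinositol (1.2 mM stock) in Tris pH 7.5/MgCl2/EGTA/Triton X-100 buffer were reacted with ATP (300 microM stock) for one hour at ambient temperature.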
POLI inh: blocks human DNA polymerase iota activity; Q9UNA4; Pol iota fluorescent replication assay, 10 min; Potency, µM (highest dose often 115 µM), hits mostly inhibitors; 1% of 390,000 active; AID 588590
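Fluorescent replication assay read twice, at 0 min and 10 min after adding 50 nM (final) substrate. Enzyme (10 nM) and compounds were first incubated 15 min at room temperature; enzyme-free buffer wells were negative controls.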
Pol eta inh: DNA polymerase eta (human) inhibition; Q9Y253; recombinant Pol eta, fluorescent DNA replication assay; Potency, µM (doses to about 114 µM), actives largely listed as inhibitors; 1.2% of 390,000 active; AID 588591
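Pol eta (10 nM) was preincubated with compounds for 15 min at room temperature, after which fluorescent replication substrate (50 nM final) was added to start the reaction. Fluorescence was read kinetically at 0 and 10 min.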
POLK inh: DNA polymerase kappa (human) inhibition; Q9UBT6; purified Pol kappa, fluorescent DNA synthesis assay, 10 min; Potency, µM (top dose mostly 107 µM), hits mostly inhibitors; 0.53% of 400,000 active
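Fluorescent qHTS in 1536-well format: enzyme (10 nM) and compound sat 15 min at room temperature before 50 nM substrate (final) was added. Signal taken at 0 and 10 min; no-enzyme buffer wells were negative controls.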
POLB inh: DNA polymerase beta (human) inhibition; Pol beta primer extension/strand displacement, fluorescence kinetic; Potency, µM (series often up to 114 µM), actives largely listed as inhibitors; 1.3% of 340,000 active; AID 485314
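Reaction started by 50 nM substrate onto compound-treated Pol beta (10 nM, 15 min preincubation, room temperature); plates read at 0 min and 10 min. Normalized concentration-effect data fitted by four-parameter Hill equation.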
PI5P4Ka inh: blocks human PI5P4K alpha kinase activity | P48426 | PI5P4Kalpha enzyme, ADP-Glo luminescence, 60 min; stronger effect = lower value | max response, % | 1.2% of 330,000 active | AID 652105; active means max response of -50% or lower; inconclusive means between -30% and -50%; inactive means -30% or higher; further: value at the top dose of about 77 µM
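Compounds were pin-transferred onto PI5P4Kalpha and substrate in HEPES pH 7.4 buffer with EGTA, CHAPS and 5% DMSO. ATP (5 microM final) started the reaction, which ran 60 minutes at room temperature before ADP-Glo detection.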
Hits are given with their value; ! = repeats disagree; [ ] = remark or other dose. Unless noted, the call rests on the fitted dose curve; in most records, active means well fitted inhibition curve with a large enough effect; inconclusive means small, poorly fitted or top-dose-only effect, or another doubt; inactive means no such curve, though single readings can be large or run the other way.

For Nc1c(NC/C=C\COc2cc(CN3CCCCC3)ccn2)c(=O)c1=O the results were PI4K2A inh inactive.
Screening CCOC(=O)N1CCN(C(=O)CCc2nc3sc4c(c3c(=O)[nH]2)CCCC4)CC1 returned PI4K2A inh inactive, POLI inh inactive, Pol eta inh inactive, POLK inh inactive, POLB inh inactive and PI5P4Ka inh inactive.
CCOC(=O)C(C(=O)OCC)c1cc(Br)c2noc3c2c1C(=O)c1ccccc1-3 was read as PI4K2A inh inactive, POLI inh inconclusive, Pol eta inh 8.9µM, POLK inh inconclusive, POLB inh 79µM and PI5P4Ka inh inactive.
`CC(C)c1noc(-c2ccccc2OCC(=O)Nc2cccc([N+](=O)[O-])c2)n1` gave PI4K2A inh inactive, POLI inh inactive, Pol eta inh inactive, POLK inh inactive and POLB inh inactive.
For CN(C)NC(=S)Nc1cccc(Cl)c1 the results were PI4K2A inh inactive, POLI inh inactive, Pol eta inh inactive, POLK inh inactive, POLB inh inactive and PI5P4Ka inh inactive.
Screening CCC1=NN2C(=N)/C(=C/c3ccc(OS(=O)(=O)c4ccccc4)cc3)C(=O)N=C2S1 returned PI4K2A inh inactive, POLI inh inactive, Pol eta inh 45µM, POLK inh inactive, POLB inh inconclusive and PI5P4Ka inh -63.
For O=C(CCCN1C(=O)/C(=C/c2ccccc2)SC1=S)Nc1ccccc1O the results were PI4K2A inh inactive, POLI inh inactive, Pol eta inh inactive, POLK inh inactive, POLB inh inactive and PI5P4Ka inh inactive.
Cc1nnc(C)n1/N=C/c1cc(Br)cc(Br)c1O was read as PI4K2A inh inactive, POLI inh inactive, Pol eta inh inactive, POLK inh inactive, POLB inh inactive and PI5P4Ka inh -50.2.
`O=C(O)CN1C(=O)/C(=C\c2cccc(OCc3ccc(Cl)cc3)c2)SC1=S` gave PI4K2A inh inactive, POLI inh inconclusive, Pol eta inh 50µM, POLK inh inactive, POLB inh inconclusive and PI5P4Ka inh inactive.
Cc1cc(O)c(C(C)C)cc1N=Cc1ccccc1[N+](=O)[O-] was read as PI4K2A inh inactive, POLI inh 20µM, Pol eta inh inactive, POLK inh inactive and PI5P4Ka inh inactive.
For N#CCCN(Cc1ccccc1)C(=O)c1cccs1 the results were PI4K2A inh inactive, POLI inh inactive, Pol eta inh inactive, POLK inh inactive, POLB inh 0.159µM and PI5P4Ka inh inactive.
For CC(=O)OC1(C(F)(F)F)Oc2ccccc2NC1=O (stereo not drawn) the results were PI4K2A inh inactive, POLI inh inactive, Pol eta inh inactive, POLK inh inactive, POLB inh 79µM and PI5P4Ka inh inactive.
For [C-]#[N+][C@H](O[C@@H]1O[C@H](CO)[C@@H](O)[C@H](O)[C@H]1O)c1ccccc1 the results were PI4K2A inh inactive, POLI inh inactive, Pol eta inh inactive, POLK inh inactive and PI5P4Ka inh inactive.
C[C@H]1c2cccc(O)c2C(O)=C2C(=O)C3(O)C(O)=C(C(N)=O)C(=O)[C@@H](N(C)C)[C@@H]3[C@@H](O)[C@@H]21 (stereo partly drawn) was read as PI4K2A inh inactive, POLI inh inactive, Pol eta inh inactive, POLK inh inactive and PI5P4Ka inh inactive.
For CCOC(=O)c1c(NC(=O)COC(=O)c2ccc(NC(=O)CC#N)cc2)sc(C(=O)NC)c1C the results were PI4K2A inh inactive, POLI inh inconclusive, Pol eta inh 10µM, POLK inh inconclusive and PI5P4Ka inh inconclusive.
CC(C)(C)N(Cc1ccccc1)C(=O)c1cccs1 was read as PI4K2A inh inactive, POLI inh inactive, Pol eta inh inactive, POLK inh inactive, POLB inh inactive and PI5P4Ka inh inactive.
Screening O=c1cc(-c2ccccc2O)oc2ccc3ccccc3c12 returned POLK inh inactive[19.4 µM].
`CO[C@@]1(NC(=O)CSCC#N)C(=O)N2C(C(=O)O)=C(CSc3nnnn3C)CS[C@@H]21` gave PI4K2A inh inactive, POLI inh inconclusive, Pol eta inh 2.2µM!, POLK inh inactive, POLB inh inactive and PI5P4Ka inh inactive.
Screening COc1c2ccc(OCC/C(C)=C/C(=O)C=C(C)C)cc2nc2occc12 returned PI4K2A inh inactive, POLI inh inconclusive, Pol eta inh 44.7µM, POLK inh inactive and PI5P4Ka inh inactive.
For Cc1cccc(NC(=O)CSc2nc(N)cc(N)n2)c1 the results were PI4K2A inh inactive, POLI inh inactive, Pol eta inh inactive, POLK inh inactive, POLB inh inactive and PI5P4Ka inh inactive.
CCn1c(SCC(=O)N/N=C/c2ccc(C)o2)nnc1-c1ccccc1 was read as PI4K2A inh inactive, POLI inh inactive, Pol eta inh inactive, POLK inh inactive, POLB inh inactive and PI5P4Ka inh inactive.
Screening COc1ccccc1NC(=O)Cn1c(SCC(=O)NCc2ccccc2)nc2ccccc21 returned PI4K2A inh inactive, POLI inh inactive, Pol eta inh inactive, POLK inh inactive and POLB inh inactive.
Cc1cc(Nc2cccc(C(F)(F)F)c2)n2nc(C)nc2n1 was read as PI4K2A inh inactive, POLI inh inactive, Pol eta inh inactive, POLK inh inactive, POLB inh inactive and PI5P4Ka inh inactive.
Screening NC1=NS(=O)(=O)Nc2ccccc21 returned PI4K2A inh inactive.
COc1cc2ncc(-c3ccccc3)nc2cc1OC was read as POLK inh inactive[19.4 µM].
Screening Nn1c(SCC(=O)Nc2cccc3ccccc23)nnc1-c1cc(-c2ccc(Cl)cc2)n[nH]1 returned PI4K2A inh inactive.
CCn1c(=O)n(CC)c2cc(N3CCCC3)c(NC(=O)Nc3cc(C)cc(C)c3)cc21 was read as PI4K2A inh inactive, POLI inh inactive, Pol eta inh inactive, POLK inh inactive and POLB inh inactive.
Cc1ccn2c(=O)nc(SCC(=O)c3ccccc3)nc2c1 was read as PI4K2A inh inactive, POLI inh 45µM, Pol eta inh 20µM, POLK inh inactive and PI5P4Ka inh -62.
For CCCNC(=O)c1ccc(-c2nc3ccccc3s2)s1 the results were PI4K2A inh inactive, POLI inh inconclusive, Pol eta inh inconclusive, POLK inh inactive, POLB inh 15.8µM and PI5P4Ka inh inactive.
`CCCCCc1ccc(-c2cn(Cc3ccc4c(c3)C(=O)c3ccccc3C4=O)nn2)cc1` gave POLI inh inactive and POLK inh inactive.
`COc1ccc([C@H]2Oc3cc(O)cc(O)c3C(=O)C2[C@@H]2C(=O)c3c(O)cc(O)cc3O[C@@H]2c2ccc(OC)cc2)cc1` (stereo partly drawn) gave PI4K2A inh inactive, POLI inh inactive, Pol eta inh inactive, POLK inh inactive, POLB inh inconclusive and PI5P4Ka inh -58.
Screening O=C(CSc1nc2c(cnn2-c2ccc(F)cc2)c(=O)[nH]1)Nc1ccccc1C(F)(F)F returned PI4K2A inh inactive, POLI inh inconclusive, Pol eta inh inactive, POLK inh inactive and POLB inh 7.9µM.
`Cc1c(/C=C2\SC(=Nc3cccc(C(=O)O)c3)NC2=O)c2ccccc2n1C` gave PI4K2A inh inactive, POLI inh inconclusive, Pol eta inh 79µM, POLK inh inactive, POLB inh inconclusive and PI5P4Ka inh -79.

From PubChem BioAssay
